Among all 350,000 compounds or so, about 2,100 (0.6%) were called active. Not shown: some 1% with an inconclusive outcome. The entries come from a sample that favours actives as a whole. A number with no mark means an inactive call.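 The calls were made as follows: active = activity change of -60% or lower, but not beyond a set lower limit; inconclusive = change between -60% and -40%, or beyond the set limit; inactive = change above -40%.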
Each molecule was assayed against Relaxin receptor 1 (Homo sapiens) (UniProt Q9HBX9) (assay: qHTS Assay for Antagonists of the Relaxin Receptor RXFP1). Settings: HEK293-RXFP1, relaxin-stimulated cAMP HTRF, 30 min; at 57.5 µM; hits give low values.
Relaxin receptor 1 (Homo sapiens), sequence (Q9HBX9 whole entry, looked up): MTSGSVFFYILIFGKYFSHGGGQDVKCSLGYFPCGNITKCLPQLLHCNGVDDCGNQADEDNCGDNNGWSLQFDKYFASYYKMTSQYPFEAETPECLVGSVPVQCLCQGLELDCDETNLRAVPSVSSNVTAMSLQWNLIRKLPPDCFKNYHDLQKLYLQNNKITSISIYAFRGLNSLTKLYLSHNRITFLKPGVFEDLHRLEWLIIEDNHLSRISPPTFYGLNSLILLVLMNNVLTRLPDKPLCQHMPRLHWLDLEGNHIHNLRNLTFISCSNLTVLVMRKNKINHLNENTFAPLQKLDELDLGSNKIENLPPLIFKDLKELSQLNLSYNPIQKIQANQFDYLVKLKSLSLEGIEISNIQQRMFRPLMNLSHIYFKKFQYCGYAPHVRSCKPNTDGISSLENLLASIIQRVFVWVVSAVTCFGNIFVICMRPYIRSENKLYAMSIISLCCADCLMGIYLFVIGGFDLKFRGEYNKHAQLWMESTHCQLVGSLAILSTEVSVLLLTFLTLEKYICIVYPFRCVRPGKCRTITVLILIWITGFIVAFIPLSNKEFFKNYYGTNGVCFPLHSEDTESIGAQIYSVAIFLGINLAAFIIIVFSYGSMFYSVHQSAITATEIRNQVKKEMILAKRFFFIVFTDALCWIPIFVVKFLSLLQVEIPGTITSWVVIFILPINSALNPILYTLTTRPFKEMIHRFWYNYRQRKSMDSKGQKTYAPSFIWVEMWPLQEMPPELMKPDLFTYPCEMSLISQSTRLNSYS
From the text: The relaxin hormone is involved in the variety of biological functions in normal tissues and diseases. The role of relaxin is well-established in female reproduction and parturition, mammary gland and endometrial development, maintenance of myometrial quiescence during pregnancy. Relaxin signaling through its G protein-coupled receptor (GPCR) RXFP1 results in ECM remodeling through regulation of collagen deposition, cell invasiveness, proliferation and overall tissue homeostasis. […] Recombinant human relaxin (rhRlx) is currently being tested in clinical trials as a protective agent in congestive heart failure, in treating severe preeclampsia, and as an anti-fibrotic agent in various organs. […] Upon relaxin binding RXFP1 activation leads to the activation of adenylate cyclase (AC) via G?s. cAMP will activate PKA, which phosphorylates many signaling proteins. Thus, detection of cAMP increase is an easy and reliable indication of relaxin receptor activation. To screen for antagonists of the relaxin receptor, a HEK293T cell line stably transfected with RXFP1 was used. RXFP1 activation by relaxin in presence of various concentrations of tested compounds was assayed by changes in cAMP levels as detected with a time-resolved fluorescence energy transfer (TR-FRET) cAMP detection kit.
For the primary screening, we used HTRF(R) (Homogenous Time-Resolved Fluorescence) cAMP HiRange assay (Cisbio Bioassays, 62AM6PEJ). Presence of cAMP in the cell lysate disrupts binding between the Cryptate-labeled anti-cAMP and d2-labeled cAMP pair, leading to a decrease in TR-FRET signal. The libraries were screened at two doses (57microM and 11microM), followed by a confirmation of the hits at 7-point serial dilution in the range of final concentrations [57microM - 78nM]. Data were normalized to the controls for basal activity (buffer only) and 100% activity (5 nM porcine relaxin). The EC50 values were determined from concentration-response data modeled with the standard Hill equation. NCGC Assay Protocol Summary: HiHEK (Hawaiian HEK293 LGR7 stably transfected with human RXFP1) were grown in the following media: DMEM+10%FBS+Pen/Strep + Geneticin (1mg/ml). For the assay, the cells were seeded in DMEM+Pen/Strep (with no serum & selective antibiotics) at 2,100 cells/ 3microl/well with MultiDrop Combi dispenser (Thermo Scientific, Logan, UT) onto white tissue culture treated solid bottom1536-well plates (Greiner #789173-F) and allowed to attach/recover overnight at 37 degrees C, 5% CO2. Next, 23nl/well of compound solutions in DMSO were transferred into wells with a pintool (Kalypsis, San Diego, CA). […] EC80 (relaxin at 50pM final concentration) was dispensed to the rest of the plate except columns 1&2 which were used as a negative control (EC0, buffer only), 1microl/well also. The cells were stimulated by relaxin in the presence of compounds for 30 minutes at 37 degrees C, 5% CO2. The detection reagents were prepared individually by dilution in Lysis buffer (supplied with the assay kit) just prior to dispensing. 1microl/well of cAMP-d2 and 1microl/well anti-cAMP-Eu3+-Cryptate antibodies were added simultaneously with BioRAPTR FRDtrade mark Workstation (Beckman Coulter). The plates were incubated at ambient temperature for 30 minutes and, then, FRET signal was read on Envision plate reader (PerkinElmer, Waltham, MA), at wavelengths 340nm (excitation), 615nm & 665nm (emission of donor and acceptor channels respectively).
% is scaled to controls: 0 for no effect and ±100 for the full control effect.

| SMILES | activity change, negative = inhibition |
| --- | --- |
| O=C1NC(=O)N(Cc2ccco2)C(=O)/C1=C\c1cccn1CCOc1ccccc1 | 2.7% |
| CCC1(CC(C)c2ccccc2)C(=O)NC(=O)NC1=O (stereo not given) | -60.5% (active) |
| O=C1NC(=O)N(Cc2ccco2)C(=O)/C1=C\c1ccc(-c2ccc(F)cc2)o1 | -116% (active) |
| CCCCC1C(=O)NC(=O)N(C2CCCCC2)C1=O (stereo not given) | -10.8% |
| Cc1ncoc1C(=O)NCC1=C(c2cccc3ccccc23)C[C@@H]2CC[C@H]1N2Cc1ccco1 | -0.31% |
| COc1cccc(N2C(=O)NC(=O)/C(=C\c3cn(C)c4ccccc34)C2=O)c1 | 1.09% |
| CO[C@]12CC[C@@]3(C[C@@H]1[C@](C)(O)C(C)(C)C)[C@@H]1Cc4ccc(O)c5c4[C@@]3(CCN1CC1CC1)[C@H]2O5 | -34% |
| O=C1NC(=O)N(c2ccccc2)C(=O)/C1=C/c1ccc([N+](=O)[O-])s1 | -11.7% |
| CCCCCCCCCCCCn1ccc(=N)cc1 | -73.7% (active) |
| C[C@H]1CN([C@@H](C)CO)C(=O)CCCn2nncc2CO[C@H]1CN(C)C(=O)Oc1ccccc1 | -9.78% |
| C[C@H]1CN([C@@H](C)CO)C(=O)CCCn2nncc2CO[C@H]1CN(C)C(=O)Oc1cccc2ccccc12 | 3.41% |
| c1cc2c(c(NC3=NCCCS3)c1)CCCC2 | 4.47% |
| O=c1c2ccccc2nc(CBr)n1-c1ccc(Cl)cc1 | 8.62% |
| CC(c1ccccc1)(c1ccccc1)c1ccncc1 | -80.6% (active) |
| CC1N=C(N)OC1c1ccccc1 (stereo not given) | 7.33% |
| O=S(=O)(O)C(F)(F)C(F)(F)C(F)(F)C(F)(F)F | 19.3% |
| CC(=CCOc1ccc2ccc(=O)oc2c1)C1=CC(=O)C(C)(C)O1 | 1.36% |
| COC(=O)C1=C(c2ccc(OCc3ccccc3)cc2)C[C@@H]2CC[C@H]1N2C(=O)NCc1ccc(Cl)cc1 | -0.858% |
| COc1ccc(C2C=C(C)Oc3c2c(=O)oc2ccccc32)cc1OC (stereo not given) | -2.25% |
| O=C1NC(=O)C(CCOc2ccccc2)(CCc2ccccc2)C(=O)N1 | 1.73% |
| Cc1cccc(N2C(=O)NC(=O)/C(=C\c3cnn(-c4ccccc4)c3)C2=O)c1 | -97.1% (active) |
| CCCOC(=O)c1cncn1C(C)c1ccccc1 (stereo not given) | 12.5% |
| Cc1cc(/C=C2/C(=O)NC(=O)N(Cc3ccco3)C2=O)c(C)n1-c1ccc(C(=O)O)cc1 | 7.49% |
| CC1=C(C(=O)O)N2C(=O)[C@@H](N)[C@H]2SC1 | 7.08% |
| O=C1NC(=O)C(Cc2ccccc2)C(=O)N1 | 13.2% |

— PubChem BioAssay AID1259400 (National Center for Advancing Translational Sciences (NCATS), 2018)
